Results on nine compounds are retold here after PubChem BioAssay (NCI).

“And” between values parts separate entries of the source, which are not always exact repeats. Identical values can stand only once. About 79,000 compounds went through this panel and 15% of them were active in at least one assay; those are over-represented in the sample as a whole. Some structures have more than one record in an assay (separate samples or runs), and their calls can disagree. The source made the active and inactive calls. Rule as the data show it: active = growth inhibition above about 70%; inactive = the rest.

The nature of assay [1]: NCI Yeast Anticancer Drug Screen. Data for the rad50 strain (AID 155).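 Also: 0% = growth of vehicle-only cultures of the same strain.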 The following applies: S. cerevisiae rad50 strain growth inhibition; at 50.0 µM; stronger effect = higher value. The essentials:
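Relative growth inhibition (compound vs vehicle) was measured in yeast with a defined repair-gene alteration.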

The nature of assay [2]: NCI Yeast Anticancer Drug Screen. Data for the mec2-1 strain (AID 157). As to conditions: S. cerevisiae mec2-1 strain, at 50.0 µM, stronger effect = higher value. The essentials: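 Compounds were applied to mec2-1 yeast cells. Their growth was then compared with that of vehicle-treated cultures to give growth inhibition.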
The nature of assay [3]: NCI Yeast Anticancer Drug Screen. Data for the sgs1 mgt1 strain (AID 161).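 Also: 0% = growth of cultures given vehicle only.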 The following applies: S. cerevisiae sgs1 mgt1 strain, at 50.0 µM, stronger effect = higher value. Put shortly: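 Yeast cells carrying a defined DNA-repair defect were exposed to test compounds. Growth inhibition was measured relative to vehicle-treated controls.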
Assay [4] can be described thus: NCI Yeast Anticancer Drug Screen. Data for the cln2 rad14 strain (AID 165).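 Also: 0% = growth equal to vehicle treated cultures.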 The following applies: S. cerevisiae cln2 rad14 strain, at 50.0 µM, stronger effect = higher value. The essentials:
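Strain: cln2 rad14 yeast, altered in cell cycle control and DNA damage repair. Read-out: growth inhibition vs vehicle.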

Assay [5] can be described thus: NCI Yeast Anticancer Drug Screen. Data for the bub3 strain (AID 167). As to conditions: S. cerevisiae bub3 mutant strain, at 50.0 µM, stronger effect = higher value. The essentials:
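Screening used yeast with an engineered genetic alteration affecting cell cycle control. Compound-exposed cultures were compared with vehicle cultures, and reduced growth was taken as inhibition.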

Assay [6] can be described thus: NCI Yeast Anticancer Drug Screen. Data for the mlh1 rad18 strain (AID 175). The following applies: S. cerevisiae mlh1 rad18 strain growth inhibition; at 50.0 µM; stronger effect = higher value. Put shortly: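 A repair-deficient yeast strain is exposed to test compound, and growth is scored relative to vehicle-treated controls.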

For the compound `c1ccc2c(c1)-c1ccccc1C1NC21` (centres undefined), the growth inhibition in assay [1] is 21.3% (inactive) and 69% (inactive); in assay [2], 2.3% (inactive) and 47.4% (inactive); in assay [3], 21.9% (inactive) and 48.2% (inactive); in assay [4], 10.7% (inactive) and 56.1% (inactive); in assay [5], 20.5% (inactive) and 98.5% (active); in assay [6] it was -50.5% (inactive) and 51.2% (inactive).
As for `O=[N+]([O-])c1cc(Cl)ccc1Cl`, the growth inhibition was 11.6% (inactive) and 28.9% (inactive) in assay [1]; 4.4% (inactive) and -26.1% (inactive) in assay [2]; 4.75% (inactive) and -10.9% (inactive) in assay [3]; 3.95% (inactive) and -47.9% (inactive) in assay [4]; -6.85% (inactive) and -12.7% (inactive) in assay [5]; 0.35% (inactive) and -8.7% (inactive) in assay [6].
For the compound `CC(OC(N)=O)C(F)(F)C(F)F` (centres undefined), the growth inhibition is -26.6% (inactive) in assay [1]; -9.15% (inactive) in assay [2]; 1.35% (inactive) in assay [3]; -39.2% (inactive) in assay [4]; -12.8% (inactive) in assay [5]; -1.85% (inactive) in assay [6].
`C=C1CCC2CC1C2(C)C` (centres undefined): the growth inhibition in assay [1] is 5.95% (inactive) and 13.7% (inactive) and -4.1% (inactive); in assay [2], 0.75% (inactive) and -4.25% (inactive) and -15.2% (inactive); in assay [3], 6.5% (inactive) and -6.65% (inactive) and -29.8% (inactive); in assay [4], 9.45% (inactive) and -27% (inactive) and 2.6% (inactive); in assay [5] it was 10.3% (inactive) and 0.05% (inactive) and -6.7% (inactive); in assay [6], 21.4% (inactive) and 2.7% (inactive) and -10.2% (inactive).
`CC1OP(=S)(N2C(=O)c3ccccc3C2=O)OC2CCCCC12` (centres undefined): the growth inhibition was 11.8% (inactive) in assay [1]; 15.6% (inactive) in assay [2]; 4.4% (inactive) in assay [3]; -26.4% (inactive) in assay [4]; 10.2% (inactive) in assay [5]; -5.9% (inactive) in assay [6].
Consider `CCOP(=O)(OCC)C(C#N)Cc1ccco1` (centres undefined), for which the growth inhibition is -19.2% (inactive) in assay [1]; -23.9% (inactive) in assay [2]; -14.1% (inactive) in assay [3]; -9.4% (inactive) in assay [4]; -4.1% (inactive) in assay [5]; 1.9% (inactive) in assay [6].
Consider `NC(=O)C(Cl)(Cl)Cl`, for which the growth inhibition in assay [1] was -6.6% (inactive); in assay [2], 9.25% (inactive); in assay [3], 6.1% (inactive); in assay [4] it was 4.95% (inactive); in assay [5], -5.65% (inactive); in assay [6], 12.4% (inactive).
As to `[Se]=P(N1CCCCC1)(N1CCCCC1)N1CCCCC1`, the growth inhibition is 21.6% (inactive) in assay [1]; 2.75% (inactive) in assay [2]; 6.4% (inactive) in assay [3]; 6.55% (inactive) in assay [4]; 11.4% (inactive) in assay [5]; 10.2% (inactive) in assay [6].
On to `COc1ccc2nc3ccccc3c(NCCCCCCN(CCCl)CCCl)c2c1`, for which the growth inhibition in assay [1] is 88.2% (active); in assay [2] it was 79.1% (active); in assay [3] it was 80.8% (active); in assay [4] it was 86.3% (active); in assay [5] it was 48.4% (inactive); in assay [6] it was 82.9% (active).
